Screening data from PubChem.
Many of the other results were omitted from the sample, so hits are more common in it than they were.
HT1080 IDH1KD tx: HT-1080 IDH1 knockdown cell toxicity (counter line) | HT-1080 IDH1 knockdown viability, ATP luminescence, 48 h | Potency, µM (highest dose often 46.1 µM), for inactives: at the highest dose activity, negative = toxicity, hits mostly cytotoxic | 360,000 compounds, 2% hits | AID 686971;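 further: potency means the concentration at half of the fitted maximal effect; 0% = DMSO wells and -100% = cell-free medium wells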
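% activity derives from luminescence (CellTiter-Glo), normalised to DMSO and no-cell wells. HT-1080-IDH1KD cells, 750/well, had 48 h compound exposure at 37 °C.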
12-LOX inh: ALOX12 (human) lipoxygenase inhibition; Potency, µM (series often up to 108 µM), without a hit: at the top dose activity change, negative = inhibition, usual class: inhibitors; purified 12hLO, xylenol orange hydroperoxide absorbance; 580,000 compounds, 1.1% hits; P18054; further: potency means the concentration at half of the fitted maximal effect
Target sequence (P18054 whole entry, looked up): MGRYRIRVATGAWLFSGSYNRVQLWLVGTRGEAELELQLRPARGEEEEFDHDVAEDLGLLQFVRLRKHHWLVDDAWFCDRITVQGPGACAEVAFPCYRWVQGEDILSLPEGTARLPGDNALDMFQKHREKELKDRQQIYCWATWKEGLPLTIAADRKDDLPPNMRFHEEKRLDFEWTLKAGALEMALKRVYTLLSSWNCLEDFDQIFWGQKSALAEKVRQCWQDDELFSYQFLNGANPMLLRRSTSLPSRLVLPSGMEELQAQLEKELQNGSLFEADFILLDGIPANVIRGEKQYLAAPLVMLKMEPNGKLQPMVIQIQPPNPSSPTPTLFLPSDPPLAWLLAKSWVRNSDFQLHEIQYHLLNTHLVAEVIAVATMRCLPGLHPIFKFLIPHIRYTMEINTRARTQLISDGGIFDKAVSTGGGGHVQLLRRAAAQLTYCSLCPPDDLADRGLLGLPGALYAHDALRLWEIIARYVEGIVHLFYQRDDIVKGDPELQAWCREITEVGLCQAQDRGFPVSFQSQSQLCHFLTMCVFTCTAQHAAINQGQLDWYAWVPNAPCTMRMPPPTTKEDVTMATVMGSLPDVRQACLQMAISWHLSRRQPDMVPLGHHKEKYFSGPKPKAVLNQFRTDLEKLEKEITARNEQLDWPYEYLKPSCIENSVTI
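Purified human 12hLO at 150 nM in 25 mM Hepes, 0.01% Triton X-100, pH 7.0, preincubated 15 min at room temperature with compound. Reaction started with 40 uM arachidonic acid, 30 min at room temperature. Hydroperoxide measured by Fe-xylenol orange, 573/405 nm absorbance ratio.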
HT1080NT lethal: kills 2HG-producing HT-1080-NT fibrosarcoma cells | HT-1080-NT fibrosarcoma viability, CellTiter-Glo ATP luminescence, 48 h | Potency, µM (top dose mostly 46.1 µM), for inactives: at the top dose activity, negative = less viability, usual class: cytotoxic | 360,000 compounds, 1.6% hits;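 further: NT is the 2HG producing partner of a matched IDH1 knockdown line; potency means the concentration at half of the fitted maximal effect; 0% = DMSO-treated cells and -100% = media-only wells without cells; nearly all actives have a fitted effect of over 55% in size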
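HT-1080-NT fibrosarcoma cells (2HG-overproducing), 750 cells/well in RPMI with 5% FBS, dosed after 2 h and incubated 48 h at 37C. CellTiter-Glo luminescence normalized to DMSO and no-cell wells; concentration-response curves fitted and classed.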
IL1B secr inh: blocks inflammasome-driven IL-1 beta release. THP-1 LPS/ATP IL-1B secretion, AlphaLISA, 16 h; active compounds read low. activity change, % at 57.5 µM. 360,000 compounds, 4.7% hits; in the data active means activity change below about -50%; inconclusive means mostly about -30% to -49%
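THP-1 cells pretreated 1 hr with compounds (up to 57.5 uM final), then stimulated with LPS (250 ng/mL final) plus ATP (1.25 mM final); secreted IL-1B measured by AlphaLISA after 16 hr, decreased signal indicating inhibition.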
TDP1 cell CPT: DT40-hTDP1 cell growth loss with CPT | 420,000 compounds, 12% hits | chicken DT40 Tdp1-/-;hTDP1 cells + 20 nM CPT, ATP luminescence, 48 h | AID 686979 | Potency, µM (highest dose often 46.2 µM), inactives show at the highest dose activity change, negative = growth inhibition, actives largely listed as inhibitors; further: potency means the concentration at half of the fitted maximal effect; nearly all actives have a fitted effect of over 55% in size
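Cell growth measured by CellTiter-Glo luminescence after a minimum 48 h, 37 C compound exposure with 20 nM CPT in Tdp1-knockout DT40 cells stably expressing hTDP1, seeded 400/well; qHTS titration format.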
DT40 TDP1 no CPT: qHTS for Inhibitors of human tyrosyl-DNA phosphodiesterase 1 (TDP1): qHTS in cells in absence of CPT | Potency, µM (doses to about 46.2 µM), for inactives: top-dose activity change, negative = growth inhibition, actives largely listed as inhibitors | 420,000 compounds, 15% hits | DT40 Tdp1-/- hTDP1 cells, no CPT, ATP luminescence, 48 h; further: potency means the concentration at half of the fitted maximal effect; nearly all actives have a fitted effect of over 55% in size
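Cells were dispensed at 400 per well, compounds added by pin tool, plates incubated ≥48 hr at 37 °C, then CellTiter-Glo added for 30 min at room temperature before luminescence reading. Line: DT40 Tdp1-/- complemented with hTDP1; camptothecin omitted.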
* = called active by the depositor; u = inconclusive; x = not tested or not shown; [ ] = another dose, or the depositor's remark. Unless noted, the call rests on the fitted dose curve; in most records, active means well fitted curve in the direction sought with a large enough effect; inconclusive means small, poorly fitted or top-dose-only effect, or another doubt; inactive means no such curve, though single readings can be large; an effect the other way counts as inactive or inconclusive. Unless noted, on the % scale 0 is the no-effect control and ±100 the full control effect.

SMILES	HT1080 IDH1KD tx	12-LOX inh	HT1080NT lethal	IL1B secr inh	TDP1 cell CPT	DT40 TDP1 no CPT
C[N+]1=C(/C=C/Nc2ccccc2Cl)C(C)(C)c2ccccc21	-11%	u	-3%	-6	23µM*	12µM*
O=S(=O)(Nc1ccc2c(c1)OCCO2)c1cccc2cccnc12	-3%	-11%	2%	19	-20%	u
CNC(=O)c1sc(N2N=C3/C(=C/c4ccccc4)CCCC3C2c2ccccc2)nc1C (configuration not stated)	u	1%	-2%	-12	u	13µM*
O=C(c1ccc2c(c1)N(Cc1cccc(Cl)c1)C(=O)c1ccccc1S2=O)N1CCN(c2cccc(C(F)(F)F)c2)CC1 (configuration not stated)	x	-23%	x	x	16µM*	10µM*
Cc1oc(C(C)C)cc1C(=O)N1CC[C@](C)(O)[C@@H](O)C1	x	44%	x	x	x	x
Cc1cccc2ncc(C(=O)N3CC[C@H](CO)[C@@H](O)C3)c(=O)n12	x	24%	x	x	x	x
CCc1ccccc1-n1c(SCc2nc3ccccc3o2)nnc1N1CCOCC1	x	-1%	x	x	x	x
O=C(NCCN1CCC(n2c(=O)[nH]c3ccccc32)CC1)c1ccncc1	-13%	u	-18%	-28	-48%	-47%
O=C(CCN1C(=O)/C(=C\c2cccs2)SC1=S)Nc1ccc(C(=O)O)cc1	0%	u	3%	7	-5%	14%
Cc1ccc(C)c(C(=O)c2sc(Nc3ccccc3)nc2N)c1	x	-9%	x	x	x	x
CCCN(C(=O)CCc1nc(-c2ccc(OC)cc2)no1)c1ccccc1F	x	-5%	x	x	u	16µM*
CC1CCN(C(=O)C[C@@H]2c3nc(NC(=O)c4c(F)cccc4F)sc3C[C@@H]3[C@](C)(CO)[C@H](O)CC[C@]32C)CC1	x	0%	x	x	x	x
CCOC(=O)C1=C(N)Oc2ccc(Br)cc2[C@@H]1[C@@H](C#N)C(=O)OCC	x	10µM*	x	x	4%	0%
CCCC(=NCCc1c(C)[nH]c2ccccc12)C1=C(O)CC(c2ccccc2)CC1=O (configuration not stated)	4.6µM*	u	u	7	0.58µM*	1.3µM*
CCOc1ccc(OC(=O)c2ccc3c(c2)NC(=O)CS3)cc1	x	4%	x	x	x	x
COc1ccc(NC(=O)c2cc(-c3ccc[nH]3)n[nH]2)c(OC)c1	x	-5%	x	x	x	x
CC(=O)c1cccc(Oc2ccc(C#N)c(C#N)c2)c1	x	-15%	x	x	x	x
COc1ccc(N2CCN(CCCNC(=O)c3ccc4nc(N5CCCCC5)sc4c3)CC2)cc1	x	u	x	x	16µM*	u
COc1ccc(-n2nc(C(=O)NCc3ccco3)c3c4ccccc4n(C)c3c2=O)cc1Cl	-16%	-17%	-1%	44	u	10µM*
CCN(CC(=O)NCc1ccc(Cl)cc1)C(=O)CSCC(=O)Nc1ccc(C)cc1	-9%	-6%	-14%	-93*	-15%	-19%
CCc1nn(-c2ccc(F)cc2)c(Oc2ccccc2)c1CCC(=O)N(C)C(C)C	x	30%	x	x	x	x
COCCCNC(=O)c1ccc2c3c(onc13)-c1ccccc1C2=O	u	x	u	-98*	7.3µM*	15µM*
CSc1nc(N)c(C#N)c(-c2ccc(Cl)cc2)c1C#N	u	35%	u	-4	-18%	16µM*
COc1cccc(-c2noc(COC(=O)C3=CN(C)S(=O)(=O)N=C3C)n2)c1	x	34%	x	x	x	x
CC(=O)N1CCCc2cc(S(=O)(=O)N3CCCC(C(=O)Nc4cccc(Cl)c4C)C3)ccc21 (configuration not stated)	x	u	x	x	16µM*	u
SMILES	HT1080 IDH1KD tx	12-LOX inh	HT1080NT lethal	IL1B secr inh	TDP1 cell CPT	DT40 TDP1 no CPT
CCCC(=O)Nc1c(C(=O)OCC)[nH]c2ccc(F)cc12	x	-2%	x	x	x	x
C(=C\c1ccccc1)/CN1CCN(C(c2cc3ccccc3o2)c2nnnn2Cc2ccccc2)CC1 (configuration not stated)	9%	-3%	18%	2	u	16µM*
COc1ccc(-c2cc(C(=O)N3CCN(c4ncccn4)CC3)c3ccccc3n2)cc1OC	-2%	u	-15%	u	u	u
Cc1ccc(SCC(=O)N(Cc2nc(-c3ccccc3)no2)C(C)C)cc1	-1%	-23%	-1%	u	18µM*	u
CC(c1ccccc1)N(C)C(=O)CSc1cc(C(=O)NC2CC2)c2ccccc2n1 (configuration not stated)	x	2%	x	x	x	x
CCOC(=O)c1c(C)oc2ncnc(Nc3ccc(CC)cc3)c12	x	-19%	x	x	9%	u
O=C(Cn1ccc2cc(S(=O)(=O)N3CCCCCC3)ccc21)NCCc1ccc(Cl)cc1	x	-21%	x	x	16µM*	18µM*
CCOC(=O)c1c(CNc2ccncc2)n(C)c2cc(Br)c(O)cc12	3%	-16%	12%	-4	u	u
NC(=S)N/N=C/c1ccccc1OC(=O)c1cc2ccccc2oc1=O	0%	-15%	-8%	-15	u	6.5µM*
Cc1onc(-c2ccccc2)c1C(=O)NC(=S)NNC(=O)c1ccccc1O	5.2µM*	u	8.2µM*	100	3.7µM*	3.3µM*
CC1CCN(c2ccc(NC(=S)NC(=O)c3ccc(-c4cccc([N+](=O)[O-])c4)o3)cc2)CC1	6.3µM*	-14%	u	-15	11µM*	10µM*
CCOC(=O)N1CCc2c(sc3c2c(=O)n(-c2ccccc2C(F)(F)F)c(=O)n3Cc2ccccc2C)C1	x	-8%	x	x	18µM*	u
COc1ccc(C(C)=O)cc1CSCc1coc(-c2ccc(F)cc2)n1	x	6%	x	x	x	x
CCOc1ccc2oc(C(=O)O)c(C)c2c1	0%	-9%	13%	-10	10%	-5%
CC1=NN(C(=O)c2ccccc2Cl)C(O)(c2cccnc2)C1 (configuration not stated)	7%	42%	12%	-7	u	5.8µM*
Cc1ccccc1NC(=O)CSc1ccc(-c2ccc(-n3cccn3)cc2)nn1	4%	1%	3%	8	-4%	8%
O=C(COC(=O)/C=C/C(=O)OCC(=O)Nc1ccccc1F)Nc1ccccc1F	-4%	0%	-3%	-82*	u	u
COc1cc2oc(=O)c(CC(=O)N3CCCC3)c(C)c2cc1OC	x	-1%	x	x	x	x
Cc1cccc(C(=O)Nc2ccc(C(=O)/C=C/c3cccnc3)cc2)c1	18µM*	u	u	-78*	5.2µM*	4.6µM*
